Hit rate of the full screen: of about 360,000 compounds, about 2,400 (0.67%) were called active. The sample as a whole holds a higher share of actives than the screen did. Values without a mark were called inactive. Cut-off read from the data, not from the text of the source: active = enhancement above about 30%; inactive = the rest. Peptide text beside a SMILES is read from it. * marks the point of attachment. OPac = O=C(CO*)c1ccccc1; Bz = O=C(c1ccccc1)*
target: Thyrotropin-releasing hormone receptor (Homo sapiens) (UniProt P34981); test: qHTS for Small Molecule Agonists and Allosteric Enhancers of Human TRH Receptor: Primary Screen for Enhancers; details: TRHR cells, fluo-8 calcium fluorescence, EC20 TRH enhancement; at 2 µM; hits give high values; note: 0% is about no effect
Source text: NIH Chemical Genomics Center [NCGC] NIH Molecular Libraries Probe Centers Network [MLPCN] MLPCN Grant: MH089816-01 Assay Submitter (PI): Marvin Gershengorn This project aims to identify small drug-like molecules that activate (agonists) the thyrotropin releasing hormone (TRH) receptor (TRHR) or enhance its TRH-stimulated activity (allosteric enhancers). TRHR, a drug-accessible cell surface receptor expressed in specific brain regions, and its ligand TRH have been implicated in several central nervous system disorders, including depression and anxiety. Small molecule TRHR agonists or allosteric enhancers that are metabolically stable and able to cross the blood-brain barrier might serve as probes to elucidate the roles of brain TRH receptors in animal models, and might be valuable as lead compounds for the development of drugs to treat patients with central nervous system disorders. Upon TRHR-Gq activation in TRHR cells, intracellular calcium is released from stores in the endoplasmic reticulum. […] This primary screen measures compound-induced enhancement of an EC20 stimulation of the receptor by its native ligand.
For the HTS assay freshly prepared cells are plated at a density of 2000/well in 3 ul of complete DMEM medium containing 10% serum in 1536-well plates and cultured over night at 37 C in a humidified incubator with 5% CO2. The next day, 2 ul of a no wash calcium dye (ABD Bioquest) was added to the cells and plates were incubated at room temperature for 1 hour. For the assay, assay plates were loaded into the FDSS kinetic plate reader. A 10 cycle (1 second/cycle) baseline measurement is taken and then the FDSS online 1536 pintool delivers 23 nl of compound library (as well as TRH controls) to the plate. The plate is measured for kinetically at 1 cycle/sec for 180 seconds and is considered to be the agonist portion of the assay (eg, compounds which activate a positive calcium response during this portion are flagged as potential agonists). Following the 180 second read, 1 ul of either an EC20 (positive modulation assay) is delivered by an onboard pipette head. Measurements are taken kinetically for an additional 180 seconds. TRHR FDSS Screening Protocol 1. Reagent, 3 uL 2000 cells/well 1536 TC treated Black plate in media containing 10% FCS 2. Time, 18 hours, 33.5C 5% CO2 (cells grown at 37C) 3. Reagent, 2 uL ABD fluo-8 Ca dye 4. Time, 30 min-1.5hrs hours, Room temp (6 plates/batch) 5. Detector, EX 480/EM 530C, FDSS 10 cycles baseline (1sec/cycle) 6. Compound, 23 nL of stock solution from library 7. Detector, EX 480/EM 530C, FDSS 230 cycles (1sec/cycle) Agonist mode 8. Compound, 1 ul EC20 of TRH made up in HEPES HBSS, 10 nM final 9. Detector, EX 480/EM 530C, FDSS 100 cycles (1sec/cycle) Potentiator mode

Sequence of Thyrotropin-releasing hormone receptor (Homo sapiens) (P34981 whole entry, looked up): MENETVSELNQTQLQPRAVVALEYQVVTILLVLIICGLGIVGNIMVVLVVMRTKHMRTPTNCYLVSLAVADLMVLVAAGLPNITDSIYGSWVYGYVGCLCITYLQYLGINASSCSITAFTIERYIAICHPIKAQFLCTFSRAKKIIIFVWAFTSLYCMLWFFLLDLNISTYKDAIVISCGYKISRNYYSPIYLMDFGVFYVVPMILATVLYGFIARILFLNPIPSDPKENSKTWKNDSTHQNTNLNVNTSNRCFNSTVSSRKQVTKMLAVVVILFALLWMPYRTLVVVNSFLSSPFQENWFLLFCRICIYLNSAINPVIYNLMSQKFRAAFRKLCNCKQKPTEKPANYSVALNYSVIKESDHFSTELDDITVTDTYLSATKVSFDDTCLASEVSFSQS

| SMILES | enhancement |
| --- | --- |
| O=C(Nc1n[nH]c(C(F)(F)F)n1)c1cccs1 | -3.09% |
| CSCC(=O)N1CCCC(C(=O)c2cc(F)ccc2F)C1 (stereo not given) | -3.7% |
| CN(CC(=O)Nc1ccccc1C(F)(F)F)C(=O)Cc1ccccc1F | 1.5% |
| Cc1ccn2c(Nc3ccc4c(c3)OCCO4)c(-c3ccc(C)s3)nc2c1 | -3.6% |
| O=S(=O)(c1cccs1)N1CCN(CCOc2ccccc2)CC1 | 5.02% |
| CCOC(=O)C1CCN(C(=O)Nc2cccc(OC)c2)CC1 | -1.73% |
| CCOc1ccc(N/C=C/C(=O)c2cc(OC)c(OC)c(OC)c2)cc1 | 36% (active) |
| Cn1c(=O)c2c(SCC(=O)NCC3CCCO3)nc(-c3ccccc3F)nc2n(C)c1=O (stereo not given) | -1.86% |
| Cc1ccc(C)c(N2CCN(CCCNC(=O)Nc3ccc(Cl)cc3)CC2)c1 | 2.7% |
| COc1cc(C(=O)NCC(=O)NCCSc2ccc(Br)cc2)cc(OC)c1OC | 1.93% |
| COc1ccccc1-c1cc2nc(C)c(CCC(=O)O)c(C)n2n1 | 5.74% |
| Cc1cccc(-c2nnc(SCC(=O)N3CCCc4ccccc43)o2)c1 | -6.5% |
| COc1ccc(NC(=O)CSc2ncnc3[nH]ncc23)cc1 | 3.87% |
| Cc1nc2nc(NCc3cccc(Br)c3)[nH]n2c(=O)c1Cc1ccccc1 | 2.4% |
| O=C(NC1C2CC3CC(C2)CC1C3)c1ccc(N2CCNCC2)c([N+](=O)[O-])c1 (stereo not given) | 2.28% |
| CCOc1ccc(-c2cc3nc(C4CCN(C(=O)OC(C)(C)C)CC4)c(C(=O)Nc4cccc(CC)c4)cn3n2)cc1 | 12.9% |
| CC(=O)N1CCN(C(=O)c2cc(-c3ccc(Cl)s3)nc3ccccc23)CC1 | 2.16% |
| N/C(=N\OC(=O)c1ccc2c(c1)OCO2)c1ccc(Br)cc1 | -2.97% |
| COc1cc(OC)c(NC(=O)c2cnc(N3CCCC3)nc2C)cc1Cl | 0.561% |
| CCOC(=O)c1c(-c2ccc(OC)cc2)oc2ccc(OCc3ccc(C(=O)OC)cc3)cc12 | -1.96% |
| O=C(Nc1nnc(-c2ccc(Cl)cc2)o1)c1ccccc1Br | 1.12% |
| CCCC(=O)C1=C(N(C)c2ccccc2)CC(C)(C)C(C(=O)OC)C1=O (stereo not given) | 36.8% (active) |
| COc1ccc(-c2nc(CN3CCC(C(=O)NCc4ccccc4)CC3)c(C)o2)cc1OC | 3.63% |
| COc1ccc(CCNC(=O)CCCn2c(=O)c3ccccc3n(Cc3ccc(F)cc3Cl)c2=O)cc1OC | 4.63% |
| O=C(CC12CC3CC(CC(C3)C1)C2)NCc1ccco1 | -4.28% |
| COc1cc(OC)cc(C(=O)Nc2ccc3nc(Nc4cccc(C(F)(F)F)c4)cc(C)c3c2)c1 | -5.96% |
| CCOc1ccc(-c2cc(C)n3nc(C(=O)Nc4ccc(C)c(C)c4)cc3n2)cc1 | 4.67% |
| O=C(CSc1cn(CC(=O)N2CCOCC2)c2ccccc12)Nc1ccccc1 | -5.59% |

| SMILES | enhancement |
| --- | --- |
| C/C(=N\OC(=O)c1ccccc1)c1c(C)nc2cc(C)ccn12 | -2.45% |
| Cn1c(=O)n(Cc2c(F)cccc2Cl)c(=O)c2c1nc1n2CCN1c1ccc(F)cc1 | 0.582% |
| CC(C)C1Nc2c(C(=O)O)cccc2C(Nc2ccccc2C(=O)O)C1(C)C (stereo not given) | 30.3% (active) |
| O=C(CSc1ccc(-c2ccccn2)nn1)Nc1ccccc1 | -3.04% |
| CC(=O)Nc1ccc(S(=O)(=O)N2CCN(S(=O)(=O)c3cccs3)CC2)cc1 | -0.8% |
| COc1cccc(CN(C)CC(=O)Nc2sc3c(c2C#N)CCC3)c1 | 40.2% (active) |
| O=C(Nc1ccccc1)c1cccnc1Nc1ccccc1 | 47.9% (active) |
| CCOc1ccc(C(=O)c2cn(Cc3ccc(F)cc3)c3ccc(F)cc3c2=O)cc1 | -6.47% |
| Cc1cc(C)n(S(=O)(=O)c2cccc([N+](=O)[O-])c2)n1 | -7.84% |
| CCC[C@@H]1C[C@@]1(CCC)[C@@H](NC(=O)c1ccccc1)c1ccc(C(=O)OC)cc1 | -1.9% |
| CCOCCCNC(=O)c1c(NC(=O)c2nc(SC)ncc2Cl)sc2c1CCCC2 | 6.4% |
| Cc1noc(C)c1-c1ccc2ncnc(NCc3ccc(F)c(F)c3)c2c1 | -4.49% |
| Cc1cc(C)c2oc(C(=O)Nc3ccc(S(=O)(=O)N4CCCCCC4)cc3)cc(=O)c2c1 | 48.6% (active) |
| C#CC(C)(CC)NC(=O)Cn1nnc(-c2ccc(OCc3c(F)cccc3Cl)cc2)n1 (stereo not given) | 1.56% |
| CCc1ccc(NC(=O)c2cc(S(=O)(=O)NC3CCCCCC3)ccc2F)cc1 | 3.53% |
| CCCNC(=O)CCc1c(C)nc2c(c(C)nn2-c2ccc(C)cc2)c1C | 7.28% |
| O=C(NC1(C(F)(F)F)N=C(c2ccccc2)N(C2CCCCC2)C1=O)c1ccccc1F (stereo not given) | -3.75% |
| CC1CCN(CC(=O)c2c[nH]c3ccccc23)CC1 | 38% (active) |
| COc1cccc(C(=O)NC2CCN(C#N)CC2)c1 | -0.807% |
| C/C(=C\c1ccco1)CN1CCC(N2CCC(C(=O)N3CCOCC3)CC2)CC1 | 46.7% (active) |
| CCOC(=O)c1cc(NC(=O)c2ccc(F)cc2)c(=O)n2c1oc1ccccc12 | -6.78% |
| COc1cccc(-n2cc(C(=O)NCc3cccc(Cl)c3)c3ccccc3c2=O)c1 | -3.45% |
| Cc1ccccc1-n1nc(C)c2cc(C(=O)NC3CC3)sc21 | -3% |
| Cc1cccn2c(=O)c3cc(C(=O)NC4CCCCC4)sc3nc12 | 44.3% (active) |
| O=C(CNC(=O)c1ccccc1)NCC(=O)OCC(=O)c1ccccc1 (Bz-Gly-Gly-OPac) | 48.2% (active) |
| COc1ccccc1-c1nnc(SCC(N)=O)o1 | 0.976% |
| CCCn1c2ccccc2c2cnn(CC(=O)NCC3CCN(Cc4ccc(C)cc4)CC3)c(=O)c21 | 1.43% |

Reference: PubChem BioAssay AID493056 (National Center for Advancing Translational Sciences (NCATS), 2011)
